In all, about 5,500 compounds went through this assay and about 2,000 (36%) were called active. About 18% were inconclusive and are not listed. No stated cut-off is given here; in the data, active means normalized growth mostly below about 0.91 (no sharp cut-off); inconclusive means no clear call, values can overlap the other calls; inactive means mostly above about 0.92. The list shows a part of the results.
Assay: chemical genetic growth profiling, strain panel (AID 1159580);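 further: tested at 20 µM; growth read once vehicle control cultures reached saturation at 30 °C; 1 = growth at the plate median or of vehicle wells; lower values mean less growth of the strain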
Conditions: growth OD

Measured: normalized growth

CN1CC(=O)N=C1N
inactive: S. cerevisiae deletion strains, locus YJR043C, strain POL32, hits give low values 1.01 | S. cerevisiae deletion strains, locus YJR066W, strain TOR1, hits give low values 0.902 | S. cerevisiae deletion strains, locus YJR075W, strain HOC1, hits give low values 1.01 | S. cerevisiae deletion strains, locus YKL009W, strain mrt4, hits give low values 1.05 | S. cerevisiae deletion strains, locus YKL068W, hits give low values 0.996 | S. cerevisiae deletion strains, locus YKL085W, strain MDH1 (second series), hits give low values 0.998 | S. cerevisiae deletion strains, locus YKL085W, strain MDH1, hits give low values 0.998 | S. cerevisiae deletion strains, locus YKL160W, strain elf1, hits give low values 1.01 | S. cerevisiae deletion strains, locus YKR001C, strain vps1, hits give low values 1.01 | S. cerevisiae deletion strains, locus YKR026C, strain gcn3, hits give low values 0.994 | S. cerevisiae deletion strains, locus YKR091W, strain srl3, hits give low values 1.02 | S. cerevisiae deletion strains, locus YLL001W, strain dnm1, hits give low values 1.01 | S. cerevisiae deletion strains, locus YLL026W, hits give low values 1.02 | S. cerevisiae deletion strains, locus YLL041C, strain sdh2, hits give low values 1.02 | S. cerevisiae deletion strains, locus YLR027C, strain aat2, hits give low values 1.03 | S. cerevisiae deletion strains, locus YLR039C, strain RIC1, hits give low values 1.04 | S. cerevisiae deletion strains, locus YLR058C, strain SHM2, hits give low values 1.01 | S. cerevisiae deletion strains, locus YLR102C, strain apc9, hits give low values 0.992 | S. cerevisiae deletion strains, locus YLR113W, strain HOG1, hits give low values 0.94 | S. cerevisiae deletion strains, locus YLR221C, strain rsa3, hits give low values 1.05 | S. cerevisiae deletion strains, locus YLR258W, strain gsy2, hits give low values 1.03 | S. cerevisiae deletion strains, locus YLR262C, strain YPT6 (second series), hits give low values 1.09 | S. cerevisiae deletion strains, locus YLR262C, strain YPT6, hits give low values 1.08 | S. cerevisiae deletion strains, locus YLR268W, strain sec22, hits give low values 0.977 | S. cerevisiae deletion strains, locus YLR320W, strain mms22, hits give low values 1.07 | S. cerevisiae deletion strains, locus YLR330W, strain CHS5, hits give low values 1.01 | S. cerevisiae deletion strains, locus YLR342W, strain FKS1 (second series), hits give low values 0.984 | S. cerevisiae deletion strains, locus YLR342W, strain FKS1, hits give low values 1.03 | S. cerevisiae deletion strains, locus YLR357W, strain rsc2, hits give low values 1.01 | S. cerevisiae deletion strains, locus YLR370C, strain arc18, hits give low values 1.02 | S. cerevisiae deletion strains, locus YLR371W, strain rom2, hits give low values 0.985 | S. cerevisiae deletion strains, locus YLR384C, strain iki3, hits give low values 1.01 | S. cerevisiae deletion strains, locus YLR418C, strain cdc73, hits give low values 0.98 | S. cerevisiae deletion strains, locus YML016C, strain PPZ1, hits give low values 1.01 | S. cerevisiae deletion strains, locus YML032C, strain rad52, hits give low values 0.987 | S. cerevisiae deletion strains, locus YML120C, strain ndi1, hits give low values 1.03 | S. cerevisiae deletion strains, locus YML124C, strain tub3, hits give low values 0.992 | S. cerevisiae deletion strains, locus YMR058W, strain fet3, hits give low values 1.04 | S. cerevisiae deletion strains, locus YMR078C, strain ctf18, hits give low values 1 | S. cerevisiae deletion strains, locus YMR125W, strain sto1, hits give low values 1.02 | S. cerevisiae deletion strains, locus YMR129W, hits give low values 1.01 | S. cerevisiae deletion strains, locus YMR205C, strain PFK2, hits give low values 1.08 | S. cerevisiae deletion strains, locus YMR223W, strain ubp8, hits give low values 0.992 | S. cerevisiae deletion strains, locus YMR231W, strain pep5, hits give low values 1.01 | S. cerevisiae deletion strains, locus YMR307W, strain GAS1, hits give low values 0.998 | S. cerevisiae deletion strains, locus YNL067W, strain RPL9B, hits give low values 1.01 | S. cerevisiae deletion strains, locus YNL071W, strain lat1, hits give low values 1.03 | S. cerevisiae deletion strains, locus YNL128W, strain TEP1, hits give low values 1.04 | S. cerevisiae deletion strains, locus YNL183C, strain NPR1, hits give low values 0.893 | S. cerevisiae deletion strains, locus YNL209W, strain ssb2, hits give low values 1.03 | S. cerevisiae deletion strains, locus YNL233W, strain BNI4, hits give low values 1.01 | S. cerevisiae deletion strains, locus YNL248C, strain rpa49, hits give low values 1.02 | S. cerevisiae deletion strains, locus YNL250W, strain rad50, hits give low values 0.996 | S. cerevisiae deletion strains, locus YNL271C, strain bni1, hits give low values 0.991 | S. cerevisiae deletion strains, locus YNL298W, strain CLA4, hits give low values 0.988 | S. cerevisiae deletion strains, locus YNL307C, strain MCK1, hits give low values 0.98 | S. cerevisiae deletion strains, locus YNL322C, strain KRE1 (second series), hits give low values 1.02 | S. cerevisiae deletion strains, locus YNL322C, strain KRE1, hits give low values 1.01 | S. cerevisiae deletion strains, locus YNR049C, strain mso1, hits give low values 1.01 | S. cerevisiae deletion strains, locus YNR052C, strain pop2, hits give low values 0.991 | S. cerevisiae deletion strains, locus YOL012C, strain htz1 2.03 | S. cerevisiae deletion strains, locus YOL147C, strain pex11, hits give low values 0.99 | S. cerevisiae deletion strains, locus YOR001W, strain rrp6, hits give low values 1.02 | S. cerevisiae deletion strains, locus YOR061W, strain CKA2, hits give low values 1.01 | S. cerevisiae deletion strains, locus YOR069W, strain VPS5, hits give low values 1.01 | S. cerevisiae deletion strains, locus YOR070C, strain gyp1, hits give low values 1.03 | S. cerevisiae deletion strains, locus YOR080W, strain dia2, hits give low values 1.02 | S. cerevisiae deletion strains, locus YOR083W, strain WHI5, hits give low values 1.01 | S. cerevisiae deletion strains, locus YOR106W, strain vam3, hits give low values 1.02 | S. cerevisiae deletion strains, locus YOR136W, strain idh2, hits give low values 0.996 | S. cerevisiae deletion strains, locus YOR144C, strain elg1, hits give low values 0.997 | S. cerevisiae deletion strains, locus YOR184W, strain ser1, hits give low values 1.03 | S. cerevisiae deletion strains, locus YOR231W, strain MKK1, hits give low values 0.964 | S. cerevisiae deletion strains, locus YOR265W, strain rbl2, hits give low values 1.01 | S. cerevisiae deletion strains, locus YOR270C, strain vph1, hits give low values 1.11 | S. cerevisiae deletion strains, locus YOR290C, strain snf2, hits give low values 1.02 | S. cerevisiae deletion strains, locus YOR316C, strain cot1, hits give low values 0.993 | S. cerevisiae deletion strains, locus YPL051W, strain arl3, hits give low values 1.02 | S. cerevisiae deletion strains, locus YPL055C, strain LGE1, hits give low values 1.03 | S. cerevisiae deletion strains, locus YPL078C, strain atp4, hits give low values 1.02 | S. cerevisiae deletion strains, locus YPL106C, strain sse1, hits give low values 1.02 | S. cerevisiae deletion strains, locus YPL240C, strain hsp82, hits give low values 1.02 | S. cerevisiae deletion strains, locus YPL256C, strain CLN2, hits give low values 0.946 | S. cerevisiae deletion strains, locus YPR119W, strain clb2, hits give low values 0.991 | S. cerevisiae deletion strains, locus YPR141C, strain kar3, hits give low values 0.989 | S. cerevisiae deletion strains, locus YPR163C, strain tif3, hits give low values 0.982 | S. cerevisiae deletion strains, locus YPR167C, strain met16, hits give low values 0.979 | S. cerevisiae deletion strains, strain wtn01, hits give low values 0.974 | S. cerevisiae strains, strain wild type, hits give low values 1.01

Source: PubChem BioAssay AID1159580 (chemical genetic matrix, 2015)
